The term AC50 denotes the midpoint of the concentration-response curve, whichever way the signal moves.

We go through 67 compounds from PubChem BioAssay AID1851 (National Center for Advancing Translational Sciences (NCATS), 2009).

“And” between values parts separate entries of the source, which are not always exact repeats. Equal values may be shown once. Out of some 16,000 compounds screened, about 5,800 (36%) were called active. Inconclusive results (about 23%) are left out. The call rests on the fitted dose curve; in most records, active means well fitted curve in the direction sought with a large enough effect; inconclusive means small, poorly fitted or top-dose-only effect, or effect the other way; inactive means no such curve, though single readings can be large or run the other way. The list shows a part of the results.
On the % scale 0 is the no-effect control and ±100 the full control effect.

The target in this assay is Cytochrome P450 2C19 (Homo sapiens) (UniProt P33261). Nature of the assay: Cytochrome panel assay with activity outcomes. The settings on record: recombinant CYP, pro-luciferin dealkylation, luminescence, p450-cyp2c19; series mostly up to 57.1 µM.
Sequence of Cytochrome P450 2C19 (Homo sapiens) (P33261 whole entry, looked up): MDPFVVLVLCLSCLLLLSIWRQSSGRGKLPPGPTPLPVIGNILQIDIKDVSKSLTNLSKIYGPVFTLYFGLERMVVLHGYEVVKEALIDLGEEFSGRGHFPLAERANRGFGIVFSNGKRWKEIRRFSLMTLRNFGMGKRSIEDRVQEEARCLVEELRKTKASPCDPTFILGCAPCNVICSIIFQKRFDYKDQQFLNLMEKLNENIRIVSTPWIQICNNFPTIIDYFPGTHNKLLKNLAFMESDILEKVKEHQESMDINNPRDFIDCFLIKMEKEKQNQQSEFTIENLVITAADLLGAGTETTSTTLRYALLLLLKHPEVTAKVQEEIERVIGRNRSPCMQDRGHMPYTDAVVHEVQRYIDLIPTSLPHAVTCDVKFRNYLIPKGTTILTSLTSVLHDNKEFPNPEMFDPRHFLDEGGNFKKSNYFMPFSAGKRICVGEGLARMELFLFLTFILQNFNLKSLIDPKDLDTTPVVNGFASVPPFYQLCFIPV
For `O=C(c1ccco1)N1CCC2(CC1)CN(Cc1cc(C(F)(F)F)cc(C(F)(F)F)c1)C2`, the AC50 entry was “inactive”.
As for `CS(=O)(=O)Nc1cccc(-c2cncnc2Nc2ccccc2)c1`, the AC50 result is “inactive”.
Same read-out and setting: the entry for `CCNc1ncc2nc(-c3ccc(OC)cc3)c(=O)n(Cc3cccc(OC)c3)c2n1` is “inactive”.
Regarding `CCOC(=O)C(CC)(CC)C(=O)/C=C/c1ccc(Br)cc1`, the AC50 was 2.82 µM (active).
Regarding `O=C1c2ccccc2C(=O)N1C[C@]1(C(=O)O)NCCS1(=O)=O`, the activity, negative = inhibition is -9.77% [at 11.4 µM] (inactive).
Turning to `COc1cccc(-c2nc(NCc3ccccc3)c3ccccc3n2)c1`, the AC50 was 3.98 µM (active).
Regarding `Cc1nnsc1SCC(=O)O`, the AC50 result is “inactive”.
On to `CCN1C(=O)C(CC(=O)Nc2ccc(OC)cc2)N(Cc2cccs2)C1=S` (configuration not stated), for which the half-maximal activity concentration (AC50) was 0.355 µM (active).
As for `Cc1cnc2cc(Cl)ccc2c1SCC(=O)O`, the activity, negative = inhibition was 24.8% [at 11.4 µM] (inactive).
Turning to `CC1=NNC(=O)C1CCC(=O)N/N=C\c1ccccc1[N+](=O)[O-]` (configuration not stated), the AC50 entry is “inactive”.
As to `C/C(CCC(=O)OC[C@@H]1O[C@H](C#Cc2ccccc2)C=C[C@@H]1Oc1ccc(C)cc1)=N/O[C@@H](C)c1cn([C@H](CO)Cc2ccccc2)nn1`, the AC50 was 3.98 µM (active).
In the case of `COCCn1c(=O)c(-c2ccc(F)c(F)c2)nc2cncnc21`, the AC50 entry is “inactive”.
Turning to `Cc1cc2[nH]c(=O)c3ccccc3n2n1`, the AC50 entry is “inactive”.
Consider `COC(=O)c1cc(OC)c(OC)cc1NC(=S)N1CCN(C)CC1`, for which the AC50 result is “inactive”.
For `COCn1c2ccccc2c2nnc(C(C)=O)nc21`, the activity, negative = inhibition was 5.57% [at 11.4 µM] (inactive) and -2.14% [at 11.4 µM] (inactive).
In the case of `Cc1nc2ncnn2c(C)c1CCC(=O)NCc1ccccc1`, the AC50 result is “inactive”.
Take `O=c1cc(-c2ccc(O)cc2)oc2cc(O)cc(O)c12`: the AC50 was 7.94 µM (active).
With `COc1cc2c(cc1OC)CN(C(=S)Nc1ccccc1)CC2`, the AC50 is 2.51 µM (active).
On to `CCN1CCN(CC(=O)N2c3ccccc3CC2C)CC1` (configuration not stated), for which the AC50 entry was “inactive”.
Still for that read-out and setting: the entry for `CN1CCN(c2ncncc2-c2ccccc2Cl)CC1` is “inactive”.
As to `NC(N)=N/N=C(\c1ccc(Cl)cc1)C1CC1`, the activity, negative = inhibition was -27.1% [at 11.4 µM] (inactive).
As to `COc1ccc(C(C(=O)NC2CCCC2)N(C(=O)c2snc(-c3ccc(F)cc3)c2N)c2ccc(F)cc2)cc1` (configuration not stated), the AC50 result is “inactive”.
With `O=C(c1ccncc1)N1CCC2(CC1)CN(c1ccccc1)C2`, the AC50 is 0.316 µM (active).
Turning to `CN(C)S(=O)(=O)Oc1ccccc1C(=O)Nc1cccc(C(F)(F)F)c1`, the AC50 is 2 µM (active).
In the case of `CN(Cc1ccco1)c1nc(-c2ccc3c(c2)OCO3)nc2ccccc12`, the AC50 is 7.94 µM (active).
In the case of `COc1cccc(Cn2c(=O)cnc3cnc(Oc4cccc(Cl)c4)nc32)c1`, the AC50 was 25.1 µM (active).
On to `NC(=O)c1cc[n+](CC2=C(C(=O)O)N3C(=O)[C@@H](NC(=O)[C@H](c4ccccc4)S(=O)(=O)[O-])[C@@H]3SC2)cc1`, for which the AC50 entry was “inactive”.
For the compound `O=C(COc1ccc2ccccc2c1Br)NNC(=O)Nc1ccccc1`, the AC50 is 3.55 µM (active).
Turning to `O=[N+]([O-])c1ccc(C=Nc2ccc(Cl)cc2Cl)s1`, the AC50 was 7.08 µM (active).
Still for that read-out and setting: the figure for `c1ccc(Nc2ncnc3ccc(-c4ccoc4)cc23)cc1` is 2 µM (active).
Take `CC(=O)OCC(=O)[C@@]1(O)CC[C@@H]2[C@H]3CCC4=CC(=O)CC[C@]4(C)[C@]3(F)[C@@H](O)C[C@@]21C`: the AC50 entry was “inactive”.
The same measure, in the same setting: next, `CC(C)n1nnnc1SCC(=O)NCCc1ccccc1`: 7.94 µM (active).
The same measure, in the same setting: next, `COCCn1c(=O)c(C)nc2cnc(N(C)C)nc21`: “inactive”; `c1ccc2sc(NC3=NCN(C4CCCCCC4)CN3)nc2c1`: 1.12 µM (active); `C[C@@H](C(=O)Nc1ccc2ccccc2c1)[C@@H]1C[C@@]1(C)[C@@H](NS(=O)(=O)c1ccc(-c2ccccc2)cc1)c1ccccc1`: “inactive”.
Same read-out and setting: next, `COc1ccc(OC)c2[nH]c(=O)c(CCNC(=O)C3CCCCC3)cc12`: 10 µM (active); `Cc1cc(N2CCOCC2)nc(SCc2ccc(Cl)cc2Cl)n1`: 2.24 µM (active).
In the case of `CC[C@]1(O)C[C@@H]2CN(CCc3c([nH]c4ccccc34)[C@](C(=O)OC)(c3cc4c(cc3OC)N(C=O)[C@H]3[C@@](O)(C(=O)OC)[C@H](C(=O)OC)[C@@]5(CC)C=CCN6CC[C@]43[C@H]65)C2)C1`, the AC50 entry is “inactive”.
For the compound `O=C(COc1ccc(Br)cc1)Nc1ccc([N+](=O)[O-])cn1`, the concentration at half-maximal activity (AC50) is 2.82 µM (active).
Consider `Fc1ccc(C2=Nn3c(Cc4ccccc4F)nnc3SC2)cc1`, for which the AC50 was 3.98 µM (active).
As to `CCNc1ncc2nc(CCc3ccccc3)c(=O)n(CCOC)c2n1`, the AC50 is 10 µM (active).
Still for that read-out and setting: the figure for `Clc1ccc(CSc2nccn2Cc2ccccc2)cc1` is 0.224 µM (active); for `CC(=O)NNC(=O)CCC(=O)Nc1ccccc1` it is “inactive”.
In the case of `O=C(CCc1ccc(S(=O)(=O)NC2CCCCC2)cc1)N(Cc1ccccc1)Cc1ccccc1`, the AC50 is 1.41 µM (active).
On to `COc1ccc(CNc2ncnc3ccc(-c4ccc(N(C)C)cc4)cc23)c(OC)c1`, for which the AC50 was 3.98 µM (active).
On to `Cc1ccc(C(C(=O)NC2CCCCC2)N2CCN(C(=O)c3ccco3)CC2)cc1` (configuration not stated), for which the AC50 is 8.91 µM (active).
As to `CCOc1ccc(NC(=S)N(Cc2ccc(N(C)C)cc2)Cc2ccco2)cc1`, the AC50 was 1.58 µM (active).
In the case of `CN(C)Cc1c[nH]c2nc[nH]c(=O)c12`, the activity, negative = inhibition was 42.6% [at 11.4 µM] (inactive).
As for `COCCn1c(=O)cnc2cnc(Nc3cccc(OC)c3)nc21`, the AC50 entry was “inactive”.
With `Cc1ccc(Sc2cc(Cl)nc(N)n2)cc1`, the AC50 result was “inactive”.
On the same count and under the same terms, next, `Cc1noc(C)c1-c1nccc(N(C)C)n1`: “inactive”; `NCCNC(=O)c1ccc(Cl)cc1`: “inactive”.
Still for that read-out and setting: the figure for `Cc1ccc(S(=O)(=O)Nc2ccccc2C=O)cc1` is 5.01 µM (active); for `COc1ccccc1CN1CC[C@@]2(CCCN(S(=O)(=O)c3ccccc3)C2)C1` it is “inactive”.
Same read-out and setting: next, `COc1cccc(Nc2ncc3nc(-c4ccc(Cl)cc4)c(=O)n(C4CC4)c3n2)c1`: “inactive”; `COC(=O)[C@@H]1C[C@H]1[C@@H](NC(=O)c1ccccc1)c1ccccc1`: 1.26 µM (active); `O=C(c1ccco1)N1CCC[C@@]2(CCN(c3ccncc3)C2)C1`: “inactive”.
As to `C#CCCCC(=O)Nc1ccccc1`, the AC50 entry is “inactive”.
On the same count and under the same terms, the entry for `CCCCCCCCCCCCCCCC(=O)C(F)(F)F` is “inactive”; for `CCN(CC)C(=O)CCNS(=O)(=O)c1ccc(C)cc1` it is 5.01 µM (active); for `CCc1cc2cc(C)c(C)cc2nc1SCC(=O)NNC(=O)c1ccco1` it is “inactive”.
With `CC1(C)OC(=O)C(=CNCC(O)c2ccccc2)C(=O)O1` (configuration not stated), the AC50 is 11.2 µM (active).
`COc1ccccc1CN1CC[C@@]2(CCCN(S(C)(=O)=O)C2)C1`: the AC50 entry is “inactive”.
As to `Cc1sc(NC(=O)C(C)C)c(C(=O)Nc2ccccc2)c1C`, the AC50 was 3.55 µM (active).
With `CCOC(=O)c1c(N2C(=O)Nc3cc(Cl)c(Cl)cc3N2O)sc2c1CCCCC2`, the AC50 result is “inactive”.
With `Cc1cc(N2CCN(C)CC2)n2nc(-c3ccc(Cl)cc3)nc2n1`, the activity, negative = inhibition is 4.95% [at 11.4 µM] (inactive).
For `CCn1c(/C=C2/C(=O)N(C)c3ccccc32)nc2ccccc2c1=O`, the AC50 is 15.8 µM (active).
